Assay results published in ChEMBL document CHEMBL3988442, “University of Dundee, Small-Polar-MMV Screening Library” (2021).
The whole screen tested about 48,000 compounds, of which about 13,000 (27%) showed an effect of 50% or more. This is one part of the list.

These compounds were tested on Wolbachia pipientis (assay: Anti-Wolbachia Cell-Based Screen). Conditions: 5 µM.
Type: functional
Parameters: scale not given: in the data most compounds retested in dose-response had high values

| SMILES | Percent Effect [%] |
| --- | --- |
| COCc1nc(CN2CC(C)(c3ccccc3)CCC2=O)no1 (stereo unspecified) | 5.849 |
| CCS(=O)(=O)N1CCc2ccc(NC(=O)NC3CCCCC3)cc21 | 108.5 |
| CCOCC1CN(C(=O)c2ccncc2)Cc2nn(C)cc21.O=C(O)C(F)(F)F (stereo unspecified) | -7.804 |
| CC(=O)NC1CCCN(C(=O)Nc2cnc3c(cnn3C(C)C)c2)C1 (stereo unspecified) | -1.693 |
| O=C(CCc1ccccn1)NC1CCCN(C2Cc3ccccc3C2)C1 (stereo unspecified) | 4.048 |
| O=C(c1ccc(-n2ccnc2)nn1)N1CCCC1CCc1ccccc1 (stereo unspecified) | 7.406 |
| COCCNC(=O)c1ccc(NCc2c(C)noc2C)cc1Cl | 99.6 |
| CC(CS(C)(=O)=O)N(C(=O)Nc1ccc(F)cc1F)C1CC1 (stereo unspecified) | 2.637 |
| CO[C@H]1CCN(C(=O)Cc2ccc(F)cc2)[C@H]1Cc1ccncc1 | 101.6 |
| CCCNC(=O)CN1CCCC1c1nc(Cc2ccc(F)cc2)no1 (stereo unspecified) | -9.393 |
| CCC(=O)Nc1cccc(OCC(=O)N(C)Cc2cc(COC)[nH]n2)c1 | -13.78 |
| c1ccc(-c2nc(SCc3nnc(C4CC4)o3)n[nH]2)nc1 | -8.457 |
| CC(CNC(=O)NCc1ccsc1)CC1(C)OCCO1 (stereo unspecified) | -12.21 |
| Cn1c(=O)oc2ccc(NC(=O)N3CCSCC3)cc21 | -14.24 |
| CCCS(=O)(=O)NCc1cccnc1Oc1ccc(C)c(F)c1F | -1.189 |
| O=C(c1ccc[nH]1)N1CCOCC2(C1)CN(c1ccccc1)C(=O)CO2 (stereo unspecified) | 99.07 |
| CCCS(=O)(=O)N1CCN(c2cc(-n3ccnc3)nc(C)n2)CC1 | -9.543 |
| COc1cccc(CC2CCCN2CC(N)=O)c1 (stereo unspecified) | 14.09 |
| CN(C)c1nccc(CNS(=O)(=O)c2cc(Cl)cc(Cl)c2)n1 | -1.753 |
| Cc1cc(C)n(CC2CN(CCOc3cccc(C#N)c3)CCO2)n1 (stereo unspecified) | -7.515 |
| CS(=O)(=O)c1cccc(S(=O)(=O)NC(=O)c2cscn2)c1 | -9.351 |
| Nc1nccnc1C(=O)N(Cc1ccccc1O)CC1CCCO1 (stereo unspecified) | -11.08 |
| N[C@H]1CN(C(=O)c2ccc(Cl)cc2O)C[C@@H]1C1CC1 | -2.238 |
| CCc1c(C)nc2ccccc2c1N1CCC(NC(C)=O)CC1 | 12.09 |

| SMILES | Percent Effect [%] |
| --- | --- |
| CN1CCN(c2ncnc3c2c(C(=O)NC2CC2)c2ccccn23)CC1 | -8.273 |
| CC(O)CN1CCc2onc(C(c3ccccc3)c3ccccc3)c2C1 (stereo unspecified) | -15.19 |
| O=C(NC1CCCCC1)c1cc(Br)cnc1N1CCCCC1 | 116.3 |
| O=S(=O)(CC1CCCN1S(=O)(=O)C1CC1)c1ccccc1 (stereo unspecified) | 115.6 |
| COc1cc(-c2noc(C(CC(C)C)N3CCCCC3=O)n2)ccn1 (stereo unspecified) | -8.352 |
| CCN(CC)c1nc(C)cc(C(=O)Nc2cnn(CC)c2)n1 | 114.1 |
| CC(=O)N[C@@H]1Cc2ccccc2[C@H]1Nc1ccncn1 | 4.323 |
| CNC(=O)COC1COC2(CCN(c3ccc(C#N)cc3)CC2)C1.O=C(O)C(F)(F)F (stereo unspecified) | 4.884 |
| COCC1CC2(CCN(Cc3nc(C)cs3)CC2)CO1 (stereo unspecified) | 102 |
| O=C(Cn1c(=O)n(Cc2ccco2)c2ncccc21)NC1CCCCC1 | -5.913 |
| c1cnn(CCN2CCOC(Cn3cccn3)C2)c1 (stereo unspecified) | 108.3 |
| CNc1cccc(C2CCCN(C(=O)Cc3ccccc3)C2)n1 (stereo unspecified) | 110.2 |
| COc1ccc(C2(C(=O)N3CC(c4cccnc4)C3)CC2(C)C)cc1 (stereo unspecified) | -12.52 |
| Cn1cc(C2CCCN2C(=O)CCCOCc2ccccc2)cn1 (stereo unspecified) | 2.254 |
| Cc1ccc(S(=O)(=O)NC2CCC(=O)NC2)cc1Br (stereo unspecified) | -11.56 |
| Nc1cc2c(nn1)CCN(C(=O)c1csc(-c3ccccc3)n1)C2 | 1.599 |
| CCCC(C)CS(=O)(=O)NCc1cccnc1OC (stereo unspecified) | 6.664 |
| Cc1nc(C)n(CC2CCCN2CC(=O)Nc2cc(C(C)C)no2)n1 (stereo unspecified) | -1.165 |
| O=C(c1ccnc(N2CCOC(C(F)(F)F)C2)c1)N1CCCC1 (stereo unspecified) | 104.2 |
| CCN(CC1CCCO1)C(=O)Nc1ccc(OC)c(C)c1 (stereo unspecified) | 118.7 |
| CN(Cc1ccc(Cl)s1)C(=O)CN(C)C1CCCc2ccccc21 (stereo unspecified) | -6.291 |
| CCCN(C(=O)CS(=O)(=O)c1ccccc1)c1cccc(C)c1 | -28.2 |
| Cc1ccc(NS(=O)(=O)c2cnn(Cc3ccccc3)c2)c(C(=O)O)c1 | 100.3 |
| O=C(c1ccc2nccnc2c1)N1CCN(CCO)[C@@H]2CS(=O)(=O)C[C@@H]21 | -5.397 |

| SMILES | Percent Effect [%] |
| --- | --- |
| CSCc1noc(C2CCC(=O)N(CCc3ccccc3)C2)n1 (stereo unspecified) | -4.988 |
| CN(C)c1ccccc1CN1CCCCC1CNS(C)(=O)=O (stereo unspecified) | -10.3 |
| NC(=O)C1CCN(C(=O)NCCOc2ccc3c(c2)OCO3)C1 (stereo unspecified) | 88.72 |
| CC(C)C(NC(=O)Nc1ccc(F)cc1)C(=O)N(C)C (stereo unspecified) | 92.8 |
| O=C(NC1CCCC1)[C@H]1CC[C@@H]2[C@@H](CCN2c2ncc(F)cn2)O1.O=C(O)C(F)(F)F | 6.364 |
| CCOc1cccc(NS(=O)(=O)c2cc(C(=O)O)cs2)c1 | 19.91 |
| O=C(CCCNC(=O)Nc1ccc(F)cc1F)Nc1cn[nH]c1 | -17.8 |
| NC[C@H]1CC[C@H](C(NC(=O)CC2CCCCC2)c2ccccn2)CC1 (stereo partly specified) | 140.5 |
| CN(C)C(C(=O)N1CCC(CCO)CC1)c1ccccc1F (stereo unspecified) | -9.373 |
| COc1ccc(Oc2ccc(CNC(=O)C(C)n3cncn3)cn2)cc1 (stereo unspecified) | -12.03 |
| COC(C)C(=O)NS(=O)(=O)c1cccc2cc(C)cnc12 (stereo unspecified) | -12.97 |
| N#Cc1ccc(SCCCO)c(F)c1 | -3.443 |
| CC(C)(C)c1cc(NC(=O)CN2CCCCC2Cn2cncn2)on1 (stereo unspecified) | -6.385 |
| COc1ccc2c(c1)CCCN(C(=O)NCC1CCCO1)C2 (stereo unspecified) | 114.2 |
| CCSc1ncc(CN2CCN(c3ccc(C#N)cc3)C(=O)C2)cn1 | -0.09513 |
| Cc1ccccc1CNC(=O)N1CCC(n2cncn2)CC1 | 111.6 |
| COc1cc(C)nc(N2CCN(C(=O)CCc3ccncc3)CC2)n1 | -15.67 |
| Cc1ncsc1C(=O)NCCSCc1cccs1 | -6.016 |
| Cn1ncc2c(NCCOCc3ccccc3)nc(C3CCCC3)nc21 | 18.15 |
| CC(C)(C)CC(=O)N1CC[C@H]2CC(=O)N(CCc3c[nH]cn3)CC[C@H]2C1 | -18.99 |
| CCC(=O)N1CCCN(Cn2nc(C)c(Br)c2C)CC1 | 116.5 |
| COc1ccc(CN(Cc2ccccn2)Cc2cncn2C)cc1.O=C(O)CC(O)(CC(=O)O)C(=O)O | 130.6 |
| Cc1cc(C2CCCN(Cc3ncc(C(C)C)o3)C2)n[nH]1 (stereo unspecified) | 8.603 |
